From PubChem BioAssay (NCI)
The panel holds about 83,000 compounds, 20% with a hit somewhere; the sample as a whole holds those more often.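 Note: values are percent growth. 100 is the growth of untreated cells, values between 100 and 0 indicate rising inhibition; between -100 and 0 indicates cell death.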 Activity calls are given as the source filed them.

Each compound was assayed on SNB-19 CNS (assay: NCI-60 one-dose screen, 48 h (100 = growth as untreated, 0 = no growth, -100 = all killed)). Conditions: 10 µM unless noted.
Experimental: Growth inhibition of the SNB-19 human tumor cell line is measured as a screen for anti-cancer activity. Cells are grown in 96 well plates and exposed to the test compound for 48 hours. Compounds are tested at a single concentration, which is 10^-5 M for most compounds. The reported endpoint is percent growth (GI% or GIPRCNT), where numbers from 0 - 100% represent growth inhibition, and numbers from -100% - 0 represent cell death. For example, a value of 40 represents 60% growth inhibition. A value of 0 means no net growth occurred over the course of the experiment. A value of -40 indicates 40% of cells at the beginning of the experiment died by the end of the experiment. A value of -100 means all cells are dead at the end of the experiment.
NCI-60 Human Tumor Cell Lines Screen was performed using the standard one-dose NCI protocol, which is described in more detail at https://dtp.cancer.gov/discovery_development/nci-60/default.htm.
Compounds with GIPRCNT values below 10 were considered active. Activity score was based on GIPRCNT using the following formula: […]
Score is 0 for GIPRCNT values of 100 or above, 50 for GIPRCNT values of 0, and 100 for GIPRCNT values of -100.

Structure (SMILES) | growth
CC(C)C[C@H](C(=O)N[C@@H](C)C(N)=O)N1CC=CCN(O)S1(=O)=O | 86.2% [5 µM] (inactive)
CC(=O)c1ccc(Cc2ccc(C(C)=O)s2)s1 | 98.8% (inactive)
Cc1nc2ccccc2c(/C=C/c2ccc(F)cc2)c1C(N)=O | 99.2% (inactive)
CCCN1CCN(c2ccc3nc(-c4ccc5nc(-c6cc(OC)ccc6OC)[nH]c5c4)[nH]c3c2)CC1 | 115% (inactive)
O=c1oc2ccc(Cl)cc2c(=O)n1-c1ccc(Cl)cc1F | 18.4% (inactive)
CNCCNc1nc2ccccc2c2c(=O)c3cc(OC)ccc3sc12 | 57.6% (inactive)
Cc1ccc(C)c(-c2csc(Nc3ccc(C)c(C)c3)n2)c1 | 84% (inactive)
COc1ccc(Cn2cc(Cn3c(=O)c(-c4nc5ccccc5[nH]4)cc4ccccc43)nn2)c(OC)c1OC | 22.8% (inactive)
O=Cc1c(OCc2cnnn2CC(=O)Nc2ccc(Br)cc2)ccc2ccccc12 | 90.4% (inactive)
O=[N+]([O-])c1cc2c(ccc3occc32)o1 | 49.4% (inactive)
COc1ccc(-c2cn[nH]c2-c2cc(OC)c(OC)c(OC)c2)cc1OCc1ccccc1 | 41.1% (inactive)
Clc1ccc(Oc2ccc(Nc3ncnc4onc(-c5ccccc5)c34)cc2)c(Cl)c1 | 106% (inactive)
CCOc1ccc2c(c1)CN(Cc1ccc(Cl)cc1)CO2 | 18.1% (inactive)
O=C(Nc1ccc(Br)cc1F)c1cc(F)ccc1O | 19.3% (inactive)
Cc1ccccc1CNC(=O)C1CN(c2ccc(Cl)cc2)N(c2ccc(Cl)cc2)C1=O (stereo not given) | 89.5% (inactive)
COc1cc(/C=C/C(=O)c2ccc(Cl)cc2)cc(CN2CCCCC2)c1O | 85.4% (inactive)
O=c1oc2ccc(Br)cc2c(=O)n1-c1ccc(F)cc1F | 12.5% (inactive)
NCCNc1nc2ccc(F)cc2c2c(=O)c3cc(F)ccc3sc12 | 64.6% (inactive)
CC(C)[C@H](NC(=O)Cn1cc(C(=O)O)nn1)C(=O)O | 105% (inactive)
COc1ccc(-c2nsc3c2NC(=O)CC3c2cccc(OC)c2)cc1 (stereo not given) | 70.3% (inactive)

Structure (SMILES) | growth
O=C1/C(=C\c2ccc[nH]2)c2ccccc2N1c1ccccc1 | 92.2% (inactive)
O=C(Nc1ccc(-c2nc3ccc(NC(=O)c4ccc(Cl)cc4)cc3[nH]2)cc1)c1ccc(Cl)cc1 | 35.2% (inactive)
COc1ccc(CCN2C(=O)/C(=C/c3ccc(C4Oc5ccccc5C5CC(c6cccc(OC)c6)=NN54)cc3)SC2=S)cc1 (stereo not given) | 99.1% (inactive)
COc1ccc(Cn2c(Br)c3c(c2Br)-c2nc(N)sc2CC3)cc1 | 66.9% (inactive)
O=C(Nc1ccc(F)cc1F)c1cc(I)ccc1O | 16.8% (inactive)
COc1ccc(CCN2CCC(CN(C)Cc3cnn(-c4ccccc4)c3)CC2)cc1 | 29.4% (inactive)
O=C(NC1CCN(Cc2ccccc2)CC1)c1cc2nc(-c3ccc(Cl)s3)cc(C(F)(F)F)n2n1 | 101% (inactive)
O=C(/C=C/c1ccc(C(F)(F)F)cc1)c1ccc(Nc2nc(NCCO)nc(N3CCOCC3)n2)cc1 | 39.5% (inactive)
COc1ccc(/C=C2\NC(=O)NC2=O)cc1O | 102% (inactive)
COc1ccc(C2C3=C(COC3=O)N(CCO)c3cc4c(cc32)CCC4)cc1OC (stereo not given) | 27.8% (inactive)
O=C(Nc1ccc(I)cc1F)c1cc(F)ccc1O | 16.8% (inactive)
O=C(Nc1ccsc1C(=O)NC1CCCCC1)c1ccc(F)cc1 | 98.8% (inactive)
O=C(CCN1C(=O)c2ccccc2C1=O)Nc1ccc(Cl)cc1 | 90.3% (inactive)
CCOc1ccc(Nc2ccnc3cc(Cl)ccc23)cc1 | 16% (inactive)
Cc1ccc2[nH]c(=O)cc(-n3nncc3Cn3c4ccccc4c4ccccc43)c2c1 | 97.1% (inactive)
O=c1c(-c2nc3ccccc3[nH]2)cc2ccccc2n1Cc1cn(Cc2ccccc2Cl)nn1 | 54.8% (inactive)
Oc1[nH]c2ccccc2c1N=Nc1nnc2n1N=C(c1ccccc1)CS2 | 83.6% (inactive)
CCN1C(=O)N(CC)C2C1NN=c1s/c(=C3\C(=O)N(CC(C)(C)C)c4ccccc43)c(=O)n12 (stereo not given) | 33.1% (inactive)
O=C(Nc1ccc(N2CCNCC2)cc1)c1[nH]ncc1Nc1cc(C2CC2)ncn1 | 65.4% (inactive)
O=C(O)CCCN1C(=O)C2C3CCC(C3)C2C1=O (stereo not given) | 104% (inactive)
